# An excerpt weighted towards active compounds, which were near 4.8% of everything screened.
# DAX1 inh-1: inhibitors of human orphan nuclear receptor DAX1 (NR0B1); P51843; HEK293 Gal4-DAX1 luciferase reporter, luminescence; inhibition, % at 6.75 µM; hit rate 0.99% among 340,000;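 active means inhibition above the mean over all tested compounds plus 3 SD, cut at about 4.2% in these data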;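 further: 0% = DAX1-transfected cells with DMSO and 100% = empty-vector control cells with DMSO; inhibition shows as a rise in luminescence from relieved DAX1 repression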
# Target sequence (P51843 207-470 limits assumed): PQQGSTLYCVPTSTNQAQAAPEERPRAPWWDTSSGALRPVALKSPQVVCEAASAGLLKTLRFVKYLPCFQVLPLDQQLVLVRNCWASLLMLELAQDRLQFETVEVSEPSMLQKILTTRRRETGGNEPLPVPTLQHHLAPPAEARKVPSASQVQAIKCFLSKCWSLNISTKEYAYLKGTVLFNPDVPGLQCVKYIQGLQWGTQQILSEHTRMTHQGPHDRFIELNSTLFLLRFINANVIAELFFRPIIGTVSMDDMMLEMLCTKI
# DAX1 inh-2: inhibitors of DAX1 repression of SF-1 activated StAR promoter; hit rate 1.1% among 370,000; inhibition, % at 6.8 µM; AID 652010; HEK293T StAR-luciferase reporter, SF-1/DAX-1 repression relief;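 active means inhibition above the mean over all tested compounds plus 3 SD, cut at about 3.6% in these data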;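 further: 0% = DAX-1 cells with DMSO and 100% = cells lacking DAX-1 with DMSO; higher inhibition means more luminescence from relief of DAX-1 repression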
# ssDAF-12 act: activates DAF-12 receptor from parasite S. stercoralis; activation, % at 6.8 µM; HEK293 ssDAF-12/GRIP1 lit1-tk-luc reporter, luminescence; % of 3 µM dafachronic acid response; hit rate 1% among 370,000; AID 652126;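 active means activation above the mean over all tested compounds plus 3 SD, cut at about 0.9% in these data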;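 further: 0% = DMSO-only wells and 100% = 3 µM delta7-dafachronic acid wells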
# hcDAF12 agonist: H. contortus DAF-12 activation, primary screen; HEK293 hcDAF-12 lit1-tk-luc reporter, luminescence; 0% DMSO, 100% Δ7-dafachronic acid; hit rate 1.4% among 370,000; AID 652067; activation, % at 6.8 µM;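 active means activation above the mean of all tested compounds plus 3 SD, cut at about 5.5% in these data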;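 further: 100% = response to 3 µM Δ7-dafachronic acid high control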
# SMARCA2 activ: SMARCA2 function activation, primary screen; activation, % at 9.1 µM; hit rate 1% among 370,000; MG213 cells, MMTV-luciferase reporter, dexamethasone, overnight; AID 652017; in the data active means activation above about 7.8%;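 further: 0% = vehicle wells and 100% = reference activator wells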
# hgDAF12 agonist: hgDAF-12 agonism, primary luciferase screen. activation, % at 6.8 µM. hit rate 1.8% among 370,000. HEK293 GAL4-hgDAF12 UAS-luciferase reporter, agonist luminescence; normalized to butyrate control;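 active means activation above a cutoff set at the mean of all screened compounds plus 3 SD, cut at about 10% in these data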;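 further: 0% = DMSO wells and 100% = sodium butyrate wells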
# SMARCA2 act conf: SMARCA2 activation, confirmation screen | activation, % at 9.1 µM | shares compounds with SMARCA2 activ | MG213 cells, MMTV-luciferase with dexamethasone, luminescence, overnight; MG213 cells expressing E1A, Rb sequestered; DMSO wells 0%, reference activator 100% | hit rate 30% among 3,500;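 active means activation above its plate's cutoff, the mean activation of tested wells plus 3 SD, cut at about 7.9% in these data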
# GAL4-VP16 Luc: counter-screen for SMARCA2 activators: GAL4-VP16 luciferase reporter activation; shares compounds with SMARCA2 activ; HEK293 GAL4-VP16 pG5luc reporter, luciferase luminescence; scaled: DMSO wells 0%, SAHA wells 100%; activation, % at 9.1 µM; hit rate 41% among 3,500;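 active means activation above the solvent-only control well mean plus 3 SD, averaged across control plates, cut at about 5.2% in these data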
# An asterisk follows results filed as active; · = no result shown.
SMILES,DAX1 inh-1,DAX1 inh-2,ssDAF-12 act,hcDAF12 agonist,SMARCA2 activ,hgDAF12 agonist,SMARCA2 act conf,GAL4-VP16 Luc
NC(=S)NN=Cc1nccc2c(N)cccc12,-4.1,-4.5,-0.5,-0.6,8.3*,-6.2,-0.9,-1.3
COc1ccc(CC(=O)NNc2ncnc3c2cnn3C)cc1OC,0.6,0.0,-1.1,0.0,-1.0,1.2,·,·
O=[N+]([O-])c1ccc(/C=N/N=C/c2ccc([N+](=O)[O-])o2)o1,-1.8,-1.3,-0.8,2.6,19.1*,-4.2,-13.8,-1.8
O=C(CSc1ccccc1)Nc1nccs1,-0.6,0.0,0.2,1.2,0.0,6.2,·,·
Cc1cccc(-n2[nH]c3c4c(ccc3c2=O)C(=O)c2ccccc2C4=O)c1,-0.1,-0.2,-0.1,-1.8,8.3*,-1.9,-3.8,1.1
Cc1ccc(S(=O)(=O)NCc2ccc3c(c2)cc(C)n3C)cc1,0.7,0.8,-1.5,1.6,-1.8,0.9,·,·
O=C(/C=C/Nc1ccc(F)c(Cl)c1)c1ccccc1,2.4,2.3,-0.1,6.3*,9.3*,5.7,6.7,13.3*
COc1ccc(NC(=S)NNC(=O)c2cccs2)cc1,1.2,2.5,-0.1,-1.2,8.8*,3.4,0.3,4.2
Cc1ccc(OCC(=O)N2CCCc3ccccc32)cc1,0.8,0.3,-1.3,-0.1,2.8,1.7,·,·
O=C(CCn1c(=O)oc2ccccc21)NCCN1CCc2ccccc2C1,-0.1,0.1,-0.7,4.0,-3.2,1.0,·,·
COc1ccc(-c2nc(-c3ccc(O)cc3O)cs2)cc1OC,-0.3,2.0,-1.8,-0.4,8.8*,12.3*,17.7*,11.8*
CC(=O)Nc1ccc2nc(NC(=O)c3cccnc3)sc2c1,-0.6,1.0,-0.7,-0.3,10.9*,4.1,10.3*,4.2
CCN(CC)CCNc1nc(SC)nc2sc3c(c12)CCN(C)C3,-0.2,0.1,-1.0,0.1,9.2*,2.4,7.5,0.2
COc1ccc(NC(=O)c2cc3ccccc3o2)cc1OC,3.2,0.8,-0.7,-0.2,1.2,5.1,·,·
O=C(Nc1nc(-c2ccncc2)cs1)c1ccco1,0.9,0.7,-0.5,1.0,-0.8,4.5,·,·
CCN(Cc1ccccc1)c1cc2c(c3c1ccn3C)C1CCC2O1 (configuration not stated),·,-2.2,-0.3,-0.3,-2.9,-3.3,·,·
COc1ccc2c(c1OC)C(=O)N1c3ccccc3COC21 (configuration not stated),1.8,2.0,-0.1,1.5,8.2*,7.8,8.9*,9.3*
CCN(CC)c1nc(C)nc2c1sc(=S)n2C,0.3,-1.0,-1.8,-1.9,-1.6,-2.5,·,·
COC(=O)C1=CN(CC2CCCO2)C=C(C(=O)OC)C1c1cccc(O)c1 (configuration not stated),·,-0.2,-0.5,-2.0,-5.3,-2.2,·,·
CCOc1cc(NC(=S)NCc2ccco2)c(OCC)cc1NC(=O)C1CC1,-0.6,-0.2,-0.7,1.5,8.0*,0.0,-0.8,1.0
Nc1nc(SCc2ccccn2)c2ncn(C3CCCC3)c2n1,2.3,0.9,-0.6,-1.0,8.2*,10.5*,5.5,4.2
O=C(N/N=C/c1cc2c(cc1[N+](=O)[O-])OCO2)c1ccc2c(c1)OCO2,0.3,-0.1,-1.1,-0.3,-2.6,-0.4,·,·
CC(C)Cc1ccc(/C(=N/O)C(=O)O)s1,-0.1,0.7,-1.4,-1.6,1.4,1.1,·,·
CCCCCCCCCC1NC(C(=O)O)Cc2c1[nH]c1ccccc21 (configuration not stated),-0.5,-0.9,-0.6,1.3,2.3,-0.7,·,·
N#CCC(=O)N/N=C/c1ccccc1Cl,-0.5,-0.8,-1.1,-1.7,-2.9,0.2,·,·
SMILES,DAX1 inh-1,DAX1 inh-2,ssDAF-12 act,hcDAF12 agonist,SMARCA2 activ,hgDAF12 agonist,SMARCA2 act conf,GAL4-VP16 Luc
O=C(Nc1ccccc1C(=O)NCCc1ccccc1)c1ccco1,1.7,0.7,0.3,4.7,9.1*,10.6*,10.7*,7.4*
Cc1c(C(=O)O)sc2nc(-c3cccs3)cc(C(F)(F)F)c12,0.7,-0.3,-0.3,0.7,1.9,2.3,·,·
CN1CCN(c2ccc(NC(=O)CSc3ccccc3)cc2F)CC1,5.3*,2.7,-0.3,3.5,8.1*,10.6*,7.5,8.6*
COc1ccccc1OCC(=O)NCCC1=CCCCC1,-0.7,0.4,-1.6,-2.6,-1.6,-1.6,·,·
O=c1oc2cc(OCc3ccc(C(F)(F)F)cc3)ccc2cc1-c1ccccn1,0.0,0.0,-0.7,-0.2,-2.8,2.0,·,·
CNC(=O)Nc1cccc(C(F)(F)F)c1,0.5,-0.2,-1.3,0.3,-3.5,-1.9,·,·
COc1ccc2nc(C)cc(N/N=C/c3cccc(OC)c3O)c2c1,0.0,0.1,-1.4,-1.5,27.0*,-0.5,19.9*,2.0
CC(=O)Nc1c(C(=O)O)oc2ccccc12,1.4,2.1,-0.1,5.1,8.1*,7.7,0.1,0.0
N/C(=N\N=C\c1ccc([N+](=O)[O-])cc1)c1nonc1N,0.5,1.0,-1.1,1.6,14.5*,10.7*,3.5,9.1*
COc1ccnc(Oc2ccc3ccccc3c2)c1C#N,1.1,1.3,-1.1,-1.4,14.0*,2.8,5.6,7.9*
CCOC(=O)c1ccc(Nc2ncnc3ccccc23)cc1,-0.9,0.5,-1.2,-0.6,-1.4,-0.7,·,·
O=C(NCCCc1ccccc1)Nc1ccccc1,1.1,0.4,-0.9,2.1,13.3*,1.2,6.8,2.3
CC1(C)Cc2c(sc3nc(-c4cccs4)n(N)c(=O)c23)CO1,-1.2,-1.7,-1.7,0.2,-2.3,3.2,·,·
N#Cc1ccccc1OCC(=O)Nc1ccc2c(c1)OCCO2,0.9,4.1*,-0.5,6.5*,8.5*,11.7*,4.5,6.3*
Cc1ccc(-n2nc3c(c2NC(=O)c2ccco2)CS(=O)(=O)C3)cc1C,-0.1,-2.3,-1.4,0.0,8.8*,0.6,4.0,1.4
O=C(CSc1nc2ccccc2s1)N/N=C/c1ccco1,2.1,0.0,-0.1,5.2,8.8*,1.1,8.9*,0.2
Cc1cccc(CNC(=O)c2cc(S(=O)(=O)N3CCOCC3)cn2C)c1,1.5,-0.2,-0.4,-0.7,13.6*,-0.4,2.0,0.7
O=C(NCc1ccccn1)c1cc(-c2ccccc2)nc2ccccc12,-0.6,-0.2,-0.8,-1.6,-0.5,-0.9,·,·
Cc1nc2ccc(NC(=O)c3ccc(Cl)nc3)cc2s1,1.3,-0.3,-1.3,-1.8,-2.6,-1.3,·,·

# Compound activity deposited in PubChem by The Scripps Research Institute Molecular Screening Center.
